Measured values reported in PubChem BioAssay (Tox21).
Several values for one entry are separate records, joined by “and”; a condition that tells them apart may be missing. Equal values may be shown once. Unmarked numbers belong to inactive results. Records with an inconclusive call do not appear. Where a call stands in place of a potency, no number is given. Activity calls are given as the source filed them. Unless noted, the call rests on the fitted dose curve.

Legend:
[1] = biological target: Gonadotropin-releasing hormone receptor (Homo sapiens) (UniProt P30968); assay: Human gonadotropin-releasing hormone receptor (GnRHR) small molecule agonists, calcium flux assay in GnRHR-HEK293 cells (AID 1920063); further: nearly all actives have a fitted effect of over 35% in size
Method in brief: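 Agonist mode: compounds at 15 concentrations, in triplicate, went onto calcium dye-loaded GnRHR-HEK293 cells. Intracellular calcium was then followed as 480/540 nm fluorescence at 1 s intervals over 3 min.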

[2] = biological target: KiSS-1 receptor (Homo sapiens) (UniProt Q969F8); assay: Human kisspeptin (KISS1R) small molecule agonists, calcium flux assay in KISS1R-HEK293 cells (AID 1920064; active means well fitted activation curve with a large enough effect in the repeat runs)
Method in brief: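 Agonist mode: intracellular calcium rise tracked at 1 s intervals over 3 min (480/540 nm) immediately after compound addition to dye-loaded KISS1R-HEK293 stable cells. Each compound tested at 15 concentrations in triplicate.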

[3] = G protein-coupled receptor (GPCR) small molecule agonists, calcium flux assay: HEK293 wild type cell line counter screen (AID 1920065)
Method in brief: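 Calcium flux counter screen: compound added in agonist mode at 15 concentrations in triplicate to dye-loaded parental HEK293 cells. Fluorescence (480/540) read kinetically for 3 min; ATP served as positive control.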

[4] = p53 small molecule agonists, cell-based qHTS assay with human liver microsomes (AID 1963577)
Method in brief: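 p53RE-bla cells, 4,000/well, compound added after 5 h, with human liver microsomes 0.5 mg/mL and NADPH 0.5 mg/mL final; 16 h at 37 C, then LiveBLAzer 2 h RT, fluorescence.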

[5] = p53 small molecule agonists, cell-based qHTS assay with rat liver microsomes (AID 1963578)
Method in brief: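 p53RE-bla cells, 4,000/well, pre-incubated 5 h, then given compounds plus rat liver microsomes (0.5 mg/mL final) and NADPH (0.5 mg/mL final). Incubation 16 h at 37 C; beta-lactamase reporter read by LiveBLAzer fluorescence after 2 h at room temperature.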

[6] = p53 small molecule agonists, cell-based qHTS assay with human liver microsomes: qHTS cell viability counter screen (AID 1963579); further: nearly all actives have a fitted effect of over 45% in size; further: potency means the concentration at half of the fitted maximal effect
Method in brief: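 p53RE-bla cells, 4,000/well, dosed 5 hours after plating, with human liver microsomes (0.5 mg/mL final) plus NADPH (0.5 mg/mL final), 16 hours at 37 C. Viability read as CellTiter-Glo luminescence after 30 min at room temperature.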

[7] = p53 small molecule agonists, cell-based qHTS assay: qHTS cell viability counter screen (AID 1963581); further: nearly all actives have a fitted effect of over 45% in size; further: potency means the concentration at half of the fitted maximal effect
Method in brief: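 Counter screen read by CellTiter-Glo luminescence (ATP content, 30 min at room temperature), run in the same wells as the beta-lactamase reporter read. HCT-116 p53RE-bla cells saw compounds for 16 h at 37 C.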

[8] = biological target: 5-hydroxytryptamine receptor 2A (Homo sapiens) (UniProt P28223); assay: 5-hydroxytryptamine receptor 2A (HTR2A) small molecule antagonists, cell-based qHTS assay (AID 1963586); further: nearly all actives have a fitted effect of over 45% in size; further: potency means the concentration at half of the fitted maximal effect
Method in brief: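 CHO cells stably expressing human HTR2A were plated for 18 h at 37 C, then loaded with calcium dye for 1 h. Compounds were preincubated 5 min at room temperature before DOI (4 nM solution) was added. Kinetic fluorescence was read for 3 min.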

[9] = biological target: 5-hydroxytryptamine receptor 2A (Homo sapiens) (UniProt P28223); assay: 5-hydroxytryptamine receptor 2A (HTR2A) small molecule agonists, cell-based qHTS assay (AID 1963587); further: nearly all actives have a fitted effect of over 30% in size
Method in brief: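 Kinetic calcium-flux fluorescence (2 min, 1 sec intervals) after compound addition in agonist mode. HTR2A-CHO cells were cultured 18 h, then dye-loaded 1 h at 37 C.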

[10] = biological target: Muscarinic acetylcholine receptor M1 (Homo sapiens) (UniProt P11229); assay: Cholinergic receptor muscarinic 1 (CHRM1) small molecule antagonists, cell-based qHTS assay (AID 1963588); further: nearly all actives have a fitted effect of over 40% in size
Method in brief: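 Compounds were tested at 15 concentrations in three independent runs. Dye-loaded CHRM1-CHO cells were exposed 5 min at room temperature before stimulation by acetylcholine added at 50nM. Intracellular calcium was read kinetically on FDSS for 3 min.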

[11] = biological target: Muscarinic acetylcholine receptor M1 (Homo sapiens) (UniProt P11229); assay: Cholinergic receptor muscarinic 1 (CHRM1) small molecule agonists, cell-based qHTS assay (AID 1963589); further: nearly all actives have a fitted effect of over 35% in size
Method in brief: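 Agonist-mode calcium-flux screen: compounds at 15 concentrations, three independent runs, were pin-transferred onto dye-loaded human CHRM1-CHO cells. Fluorescence was then recorded kinetically every second over minutes.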

[12] = cAMP Responsive Elements (CRE) small molecule agonists, cell-based qHTS assay (AID 1963590)
Method in brief: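 Agonist mode: compound added to CRE-bla HEK 293T cells (2,000/well, 18 h after plating) for 3 h at 37 C/5% CO2. Reporter activity detected via FRET beta-lactamase substrate, 2 h room-temperature loading.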

[13] = cAMP Responsive Elements (CRE) small molecule antagonists, cell-based qHTS assay (AID 1963591; active means well fitted inhibition curve with a large enough effect in the signal ratio in the repeat runs, not every such curve was filed as active; the % refers to the signal ratio; further: potency means the concentration at half of the fitted maximal effect)
Method in brief: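 Antagonist mode: compounds are added alongside the adenylyl cyclase activator NKH477 (0.25 uM final) to CRE-bla HEK293T cells for 3 h. LiveBLAzer FRET substrate, 2 h at room temperature, reports bla expression.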

[14] = biological target: Beta-2 adrenergic receptor (Homo sapiens) (UniProt P07550); assay: Adrenergic beta2 receptor (ADRB2) small molecule antagonists, cell-based qHTS assay (AID 1963592); further: series mostly up to about 92 µM; nearly all actives have a fitted effect of over 50% in size
Method in brief: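 Assay format: CHO-ADRB2 cells, 18-20hr seeding at 37C/5% CO2, then compound plus 1nM isoproterenol agonist mix for 0.5hr RT. Homogeneous time-resolved fluorescence cAMP detection after 1hr, expressed as 665/615 nm ratio.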

[15] = biological target: D(2) dopamine receptor (Homo sapiens) (UniProt P14416); assay: Dopamine D2 receptor (DRD2) small molecule agonists, cell-based qHTS assay (AID 1963594); further: nearly all actives have a fitted effect of over 35% in size
Method in brief: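 cAMP accumulation in DRD2-HEK293 cells measured by HTRF after 1 h detection; compounds added 10 min before NKH477 (200nM […]) forskolin-analogue stimulation, 30 min at room temperature, with Ro20-1724 present at 0.1 mM final.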

[16] = biological target: D(2) dopamine receptor (Homo sapiens) (UniProt P14416); assay: Dopamine D2 receptor (DRD2) small molecule antagonists, cell-based qHTS assay (AID 1963595; active means well fitted inhibition curve with a large enough effect in the signal ratio in the repeat runs, with a control signal flat; the % refers to the signal ratio)
Method in brief: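 HEK293 cells stably expressing DRD2, preincubated with 0.1 mM Ro20-1724 and compounds 10 min, were stimulated with 200 nM NKH477 plus 12 nM quinpirole for 30 min at room temperature; cAMP measured by HTRF (665/620 nm).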

[17] = p53 small molecule agonists, cell-based qHTS assay with rat liver microsomes: qHTS cell viability counter screen (AID 1963580); further: nearly all actives have a fitted effect of over 45% in size; further: potency means the concentration at half of the fitted maximal effect
Method in brief: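 Rat liver microsome (0.5 mg/mL final) and NADPH (0.5 mg/mL final) co-incubation with compounds for 16 h at 37 C on HCT-116 p53RE-bla cells; cytotoxicity taken from intracellular ATP luminescence.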

[18] = p53 small molecule agonists, cell-based qHTS assay (AID 1963582; active means well fitted activation curve with a large enough effect in the signal ratio in the repeat runs, not every such curve was filed as active; the % refers to the signal ratio)
Method in brief: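 Read-out is beta-lactamase FRET fluorescence after 2 h at room temperature with LiveBLAzer B/G substrate. p53 response element-bla cells were treated 16 h at 37 C with compounds in DMSO, added 5 h after seeding.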

[19] = biological target: Beta-2 adrenergic receptor (Homo sapiens) (UniProt P07550); assay: Adrenergic beta2 receptor (ADRB2) small molecule agonists, cell-based qHTS assay (AID 1963593);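 further: CHO cells stably overexpressing human ADRB2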
Method in brief: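 CHO cells stably over-expressing ADRB2 were plated overnight at 37C, then dosed with compounds plus a stimulation mix containing 100uM IBMX and 25uM Ro-20-1724 for 0.5hr at room temperature. cAMP was measured by HTRF competition, 1hr.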

Chain of Beta-2 adrenergic receptor (Homo sapiens) (P07550 whole entry, looked up): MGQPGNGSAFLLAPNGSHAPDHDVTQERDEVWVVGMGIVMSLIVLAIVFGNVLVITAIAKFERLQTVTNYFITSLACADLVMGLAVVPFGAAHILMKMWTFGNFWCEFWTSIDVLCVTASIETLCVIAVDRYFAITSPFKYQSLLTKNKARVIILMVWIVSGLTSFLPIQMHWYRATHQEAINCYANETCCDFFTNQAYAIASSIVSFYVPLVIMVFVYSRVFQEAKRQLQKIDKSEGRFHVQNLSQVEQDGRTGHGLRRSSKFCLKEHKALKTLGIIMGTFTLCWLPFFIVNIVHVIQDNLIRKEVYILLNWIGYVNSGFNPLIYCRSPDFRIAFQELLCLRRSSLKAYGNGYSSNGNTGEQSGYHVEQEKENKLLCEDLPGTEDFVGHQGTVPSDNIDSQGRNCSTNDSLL
Chain of Gonadotropin-releasing hormone receptor (Homo sapiens) (P30968 whole entry, looked up): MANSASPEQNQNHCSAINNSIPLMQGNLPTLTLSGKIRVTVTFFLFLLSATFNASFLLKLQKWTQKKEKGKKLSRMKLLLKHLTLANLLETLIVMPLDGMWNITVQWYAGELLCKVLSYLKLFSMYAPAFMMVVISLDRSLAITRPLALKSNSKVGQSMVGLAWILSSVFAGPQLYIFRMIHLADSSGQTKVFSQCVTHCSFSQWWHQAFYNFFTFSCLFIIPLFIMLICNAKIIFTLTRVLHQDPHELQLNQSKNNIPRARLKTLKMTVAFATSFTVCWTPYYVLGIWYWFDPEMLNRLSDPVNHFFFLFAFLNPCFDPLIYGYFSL
Chain of 5-hydroxytryptamine receptor 2A (Homo sapiens) (P28223 whole entry, looked up): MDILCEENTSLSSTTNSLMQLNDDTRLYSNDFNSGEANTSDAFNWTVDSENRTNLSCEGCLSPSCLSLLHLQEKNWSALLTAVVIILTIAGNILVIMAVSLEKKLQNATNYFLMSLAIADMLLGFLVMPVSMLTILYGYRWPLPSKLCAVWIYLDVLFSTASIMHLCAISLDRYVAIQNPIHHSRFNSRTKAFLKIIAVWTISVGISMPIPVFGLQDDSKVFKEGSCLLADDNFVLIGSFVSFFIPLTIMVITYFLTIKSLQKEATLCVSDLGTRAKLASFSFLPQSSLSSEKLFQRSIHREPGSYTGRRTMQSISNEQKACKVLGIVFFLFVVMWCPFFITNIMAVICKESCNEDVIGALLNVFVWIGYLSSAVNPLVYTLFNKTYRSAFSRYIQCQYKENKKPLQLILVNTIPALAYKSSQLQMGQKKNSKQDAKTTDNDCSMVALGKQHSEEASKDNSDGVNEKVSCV
Chain of D(2) dopamine receptor (Homo sapiens) (P14416 whole entry, looked up): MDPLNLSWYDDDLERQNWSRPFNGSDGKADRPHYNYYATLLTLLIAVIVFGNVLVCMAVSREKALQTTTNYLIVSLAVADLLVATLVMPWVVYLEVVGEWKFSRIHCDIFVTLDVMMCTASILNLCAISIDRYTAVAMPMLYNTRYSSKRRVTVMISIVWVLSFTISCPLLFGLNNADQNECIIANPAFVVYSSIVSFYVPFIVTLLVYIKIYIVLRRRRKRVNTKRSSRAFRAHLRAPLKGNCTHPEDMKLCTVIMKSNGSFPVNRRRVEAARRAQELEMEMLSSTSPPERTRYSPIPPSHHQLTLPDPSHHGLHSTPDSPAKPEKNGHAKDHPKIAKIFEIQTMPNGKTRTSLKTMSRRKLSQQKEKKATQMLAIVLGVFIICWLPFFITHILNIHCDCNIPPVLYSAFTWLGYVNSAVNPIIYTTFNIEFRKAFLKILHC
Chain of KiSS-1 receptor (Homo sapiens) (Q969F8 whole entry, looked up): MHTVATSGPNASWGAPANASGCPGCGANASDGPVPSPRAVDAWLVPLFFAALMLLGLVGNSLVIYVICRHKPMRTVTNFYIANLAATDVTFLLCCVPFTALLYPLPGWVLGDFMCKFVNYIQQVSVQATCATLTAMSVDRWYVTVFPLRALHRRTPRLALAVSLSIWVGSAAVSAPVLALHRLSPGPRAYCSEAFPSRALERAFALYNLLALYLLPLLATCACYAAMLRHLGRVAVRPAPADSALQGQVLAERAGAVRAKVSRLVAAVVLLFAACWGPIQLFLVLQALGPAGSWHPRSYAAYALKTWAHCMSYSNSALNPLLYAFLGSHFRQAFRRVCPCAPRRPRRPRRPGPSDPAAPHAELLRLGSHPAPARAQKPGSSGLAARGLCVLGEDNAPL
Chain of Muscarinic acetylcholine receptor M1 (Homo sapiens) (P11229 whole entry, looked up): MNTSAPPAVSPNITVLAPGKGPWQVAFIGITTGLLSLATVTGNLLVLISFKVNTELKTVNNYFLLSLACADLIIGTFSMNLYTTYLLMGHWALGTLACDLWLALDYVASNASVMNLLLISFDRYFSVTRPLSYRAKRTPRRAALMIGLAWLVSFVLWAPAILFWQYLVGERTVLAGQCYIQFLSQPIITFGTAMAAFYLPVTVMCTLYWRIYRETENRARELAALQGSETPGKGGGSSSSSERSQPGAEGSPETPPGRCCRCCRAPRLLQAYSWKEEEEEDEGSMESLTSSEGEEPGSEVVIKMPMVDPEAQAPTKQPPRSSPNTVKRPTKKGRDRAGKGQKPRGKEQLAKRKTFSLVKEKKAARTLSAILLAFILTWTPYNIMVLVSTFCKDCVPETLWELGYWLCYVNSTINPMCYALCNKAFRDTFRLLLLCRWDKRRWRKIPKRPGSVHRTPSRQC

SMILES | Potency [1] | Potency [2] | Potency [3] | Potency [4] | Potency [5] | Potency [6] | Potency [7] | Potency [8] | Potency [9] | Potency [10] | Potency [11] | Potency [12] | Potency [13] | Potency [14] | Potency [15] | Potency [16] | Potency [17] | Potency [18] | Potency [19]
CC(CO)(CO)CO | inactive | inactive | inactive | inactive | inactive | inactive | inactive | inactive | inactive | inactive | inactive | inactive | inactive | inactive | inactive | inactive | – | – | –
CCCN(C1CCN(C(=O)C2CCNCC2)CC1)[C@@H]1CCc2ccc(OC)cc2C1 | inactive | inactive | inactive | inactive | inactive | inactive | – | 37.5 µM (active) | – | inactive | inactive | – | – | inactive | inactive | inactive | inactive | inactive | –
CCC(=O)Oc1ccc(/C(CC)=C(\CC)c2ccc(OC(=O)CC)cc2)cc1 | inactive | inactive | inactive | inactive | inactive | – | inactive | inactive | inactive | inactive | inactive | inactive | inactive | inactive | – | inactive | – | – | –
CCOC(=O)c1nc(C(Cl)(Cl)Cl)n(-c2ccc(Cl)cc2Cl)n1 | inactive | inactive | inactive | – | – | inactive | – | inactive | inactive | – | – | – | 61.1 µM (active) | – | – | – | inactive | – | –
c1ccc2sc(SN(C3CCCCC3)C3CCCCC3)nc2c1 | inactive | inactive | inactive | – | – | inactive | inactive | inactive | inactive | inactive | inactive | inactive | inactive | inactive | inactive | inactive | inactive | – | inactive
Cc1cc(O)c2c(O)c3c(O)cccc3cc2c1 | inactive | inactive | inactive | – | inactive | inactive | inactive | – | inactive | inactive | inactive | – | – | – | inactive | inactive | inactive | – | –
Nc1cccnc1N | inactive | inactive | inactive | – | – | inactive | inactive | inactive | inactive | inactive | inactive | inactive | inactive | – | inactive | – | inactive | – | –
CS(=O)(=O)c1ccc([C@@H](O)[C@@H](CF)NC(=O)C(Cl)Cl)cc1 | inactive | inactive | inactive | – | – | – | inactive | inactive | inactive | inactive | inactive | inactive | inactive | inactive | inactive | inactive | – | inactive | inactive
C[C@H]1O[C@@H](O[C@H]2[C@@H](O)C[C@H](O[C@H]3[C@@H](O)C[C@H](O[C@H]4CC[C@@]5(C)[C@H](CC[C@@H]6[C@@H]5C[C@@H](O)[C@]5(C)[C@@H](C7=CC(=O)OC7)CC[C@]65O)C4)O[C@@H]3C)O[C@@H]2C)C[C@H](O)[C@@H]1O | inactive | inactive | inactive | – | – | 0.0903 µM (active) | 102 nM (active) and 90.3 nM (active) | – | – | – | – | – | – | inactive | inactive | inactive | 205 nM (active) and 90.3 nM (active) | – | inactive
